Source: PubChem
Shown are actives, neighbours in structure and some others; about 3.7% of the full set was active somewhere.
PTHR1 ag: qHTS for PTHR1 Agonists: Primary Screen; hit rate 0.075% among 410,000; Parathyroid hormone/parathyroid hormone-related peptide receptor (Homo sapiens), Q03431; HEK293 GP2 PTHR1 cells, GloSensor cAMP luminescence, 1 h; Potency, µM (top dose mostly 115 µM), for the others: at the top dose activation, most hits filed as activators; also: potency is read from the fitted curve at half-maximal effect; nearly all actives have a fitted effect of over 55% in size
Target sequence (Q03431 whole entry, looked up): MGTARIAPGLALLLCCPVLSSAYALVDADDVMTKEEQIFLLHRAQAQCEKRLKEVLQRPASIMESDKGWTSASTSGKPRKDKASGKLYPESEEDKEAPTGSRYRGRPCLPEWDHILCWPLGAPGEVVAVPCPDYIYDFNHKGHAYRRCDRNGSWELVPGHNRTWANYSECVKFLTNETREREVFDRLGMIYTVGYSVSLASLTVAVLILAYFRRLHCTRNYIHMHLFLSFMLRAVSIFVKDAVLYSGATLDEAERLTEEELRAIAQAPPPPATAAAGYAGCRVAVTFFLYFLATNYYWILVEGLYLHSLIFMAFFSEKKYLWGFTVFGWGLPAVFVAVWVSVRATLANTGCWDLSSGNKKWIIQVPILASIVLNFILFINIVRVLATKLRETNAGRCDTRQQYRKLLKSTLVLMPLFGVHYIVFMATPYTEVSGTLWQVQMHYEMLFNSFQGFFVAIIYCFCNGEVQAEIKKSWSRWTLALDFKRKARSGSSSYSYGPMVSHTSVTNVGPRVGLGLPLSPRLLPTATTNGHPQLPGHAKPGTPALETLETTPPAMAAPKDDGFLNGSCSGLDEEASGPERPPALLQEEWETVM
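HEK-293-derived GP2 cells expressing PTHR1 and a GloSensor cAMP reporter, 3,000/well, plated overnight, given luciferin plus IBMX (each 0.5 mM as added) for 1 h at 37 °C, then compound for 1 h at 37 °C. Luminescence was read after 15 min at room temperature.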
DRD3 antagonist: qHTS of D3 Dopamine Receptor Antagonist: qHTS; D(3) dopamine receptor (Homo sapiens), P35462; D3R cells, DiscoveRx beta-arrestin luminescence, antagonist mode; stronger effect = lower value; max response, negative = inhibition, %; hit rate 2.5% among 360,000; AID 652054, 2013; in the data active = max response below about -50%; inconclusive = no clear call, values can overlap the other calls; also: % is scaled to controls: 0 for no effect and ±100 for the full control effect
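Cells plated overnight at 1500 cells/well, then exposed to library compounds with dopamine controls for 90 minutes at 37 degrees C. DiscoveRx reagent added for 30–60 minutes at room temperature; luminescence read, quantitative HTS format.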
RGS4 inhibitor: Inhibitors of Regulator of G Protein Signaling (RGS) 4: qHTS | Regulator of G-protein signaling 4 (Homo sapiens), P49798 | Transcreener GDP fluorescence polarization, RGS4-accelerated GTP hydrolysis | Potency, µM (doses to about 114 µM), without a hit: at the top dose activity change, negative = inhibition, actives largely listed as inhibitors | hit rate 0.039% among 390,000 | AID 504845, 2011; also: potency is read from the fitted curve at half-maximal effect; % is scaled to controls: 0 for no effect and ±100 for the full control effect; nearly all actives have a fitted effect of over 75% in size
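MLSMR compounds (23 nl, pin-transferred) preincubated 10 min at room temperature with a 500nM (2x) first reagent, then RGS4 at 900nM (2x) plus Transcreener GDP mix added; fluorescence polarization (620/688 nm) read before and after 90 min at 30 °C.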
B2AR arrestin: qHTS assay of beta-arrestin-biased ligands of beta2-adrenergic receptor | beta-arrestin recruitment to beta2AR, cell-based reporter | Potency, µM (top dose mostly 46.1 µM), for inactives: at the top dose activation, most hits filed as activators | hit rate 0.02% among 330,000 | AID 492947, 2010;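 also: potency is read from the fitted curve at half-maximal effect; 0% = DMSO controls and full agonism = EC100 isoproterenol or metaproterenol; nearly all actives have a fitted effect of over 65% in size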
BRCA1 expr up: qHTS Assay to Identify Small Molecule Activators of BRCA1 Expression | MCF7-BRCA1-FFLuc reporter, luminescence, 48 h; response scale: scaled: vehicle 0%, 10 µM genistein 100% | Potency, µM (highest dose often 46.1 µM), for the others: at the top dose activation, hits mostly activators | hit rate 1.1% among 380,000; also: potency is read from the fitted curve at half-maximal effect; nearly all actives have a fitted effect of over 80% in size
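Activators of BRCA1 expression were detected as increased firefly luciferase luminescence in engineered MCF7 cells after 48 h compound incubation. Signals were scaled to genistein 10 microM as full activation.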
D3 ag: qHTS of D3 Dopamine Receptor Agonist: qHTS. D(3) dopamine receptor (Homo sapiens), P35462. D3R DiscoveRx beta-arrestin cells, luminescence, 90 min. max activation, %. hit rate 0.58% among 410,000; in the data active = max activation above about 30%; also: 0% is about no effect
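Agonist-mode cell screen: cells plated at 1500/well and incubated overnight at 37 °C, then exposed to library compounds for 90 min at 37 °C. Detection reagent was added for 30–60 min at room temperature, and luminescence was read.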
An asterisk follows results filed as active; i = inactive; ? = inconclusive; . = no result shown; ! = not confirmed by another sample; [ ] = dose if it differs, or a comment. Unless noted, calls follow the shape of the dose curve; as a rule, active = well fitted curve in the direction sought with a large enough effect; inconclusive = small, poorly fitted or top-dose-only effect, or another doubt; inactive = no such curve, though single readings can be large; an effect the other way counts as inactive or inconclusive.

SMILES	PTHR1 ag	DRD3 antagonist	RGS4 inhibitor	B2AR arrestin	BRCA1 expr up	D3 ag
CC(c1ccccc1)N1C(=O)c2ccc(C(=O)Nc3ccccc3C(=O)O)cc2C1=O (stereo unspecified)	-33.9%	105.4	21.4%	0.4%	17.1%	31.8*
O=C(Nc1c(C(=O)Nc2cccc(C(F)(F)F)c2)oc2ccccc12)c1cc(=O)c2ccccc2o1	-26.9%	.	12.5%	.	.	2.0
Cc1ccccc1OCC(O)CN1CCN(CCN2C(=O)c3cccc4cccc(c34)C2=O)CC1 (stereo unspecified)	-18.5%	-86.0*	-36.9%	2.8%	7.0%	-18.4
CCOC(=O)N/N=C\c1ccccc1OC/C=C/c1ccccc1	-14.8%	-8.6	14.2%	6.0%	3.98µM*	5.9
CC1Cc2ccccc2N1S(=O)(=O)c1cccs1 (stereo unspecified)	-14.2%[57.5 µM]	-109.9*	25.9%	-1.0%	-13.0%	13.3
COc1ccc(F)cc1S(=O)(=O)N1CCC(C(N)=O)CC1	i	7.6	11.8%	-0.1%	-0.5%	0.9
COc1cc(F)ccc1-c1cc(C(=O)NCc2ccc(F)cc2)[nH]n1	-4.6%	?	.	.	-8.5%	-17.4
O=C(CN(c1ccc(Cl)c(C(F)(F)F)c1)S(=O)(=O)c1ccccc1)N/N=C/c1cccc2c1OCCO2	i	-62.9*	14.3%	0.5%	-76.0%	-8.8
Clc1ccc(-c2nnc(N3CCOCC3)o2)cc1	i	9.3	-0.1%	-0.8%	3.98µM*	10.2
COCCn1c(C)cc(C(=O)CSc2nc(C)nc3sc4c(c23)CCC4)c1C	-18.5%[57.5 µM]	40.0	-46.6%	.	-26.4%	54.4*
Cc1cc2nc(C(C)(C)C)c(CC3CCCCC3)n2c(C)c1Br	-8.2%	0.0	.	.	-4.9%	0.9
Cc1ccc(C(=O)Nc2ccc(C(F)(F)F)n(C)c2=O)cc1	-1.0%	-7.0	-0.2%	0.0%	15.2%	-3.4
CCc1ccc(C2c3[nH]c4ccccc4c3CCN2C(=O)CN2CCN(CC)CC2)cc1 (stereo unspecified)	?	-55.2*	-42.7%	0.4%	-0.3%	-14.3
Fc1ccc(F)c(CN2CCN(c3ncccn3)CC2)c1	i	12.5	-5.8%	0.0%	12.3%	30.9*
C=C(CN(C)C)C(=O)c1ccc(C)cc1C	-4.1%	-88.0*	?	.	-92.7%	-12.3
COc1ccc(OCc2nnc(SCC(=O)Nc3ccccc3Cl)o2)cc1	-3.6%	4.3	-20.3%	0.5%	-6.0%	6.6
O=[N+]([O-])c1c(Nc2ccc(O)cc2)cc(Cl)c2nonc12	-93.6%	-160.8*	?	0.0%	-92.8%	-12.8
CN1CCN(c2cc(N3CCc4ccccc4C3)c(F)cc2[N+](=O)[O-])CC1	i	-61.1*	-11.0%	0.3%	-52.5%	-21.6
CC(=O)OCC(=O)[C@H]1CC[C@H]2[C@@H]3CCC4=CC(=O)CC[C@]4(C)[C@H]3CC[C@]12C	i	3.1	19.5%	-0.6%	0.0%	4.7
COc1ccc(C(NC(=O)C2CCN(CCCOc3ccccc3)CC2)c2cccs2)cc1 (stereo unspecified)	2.4%	-74.8*	.	.	12.3%	-11.6
N#C[C@@H]1C[C@@H]2C[C@@H]2N1C(=O)[C@@H](N)C12CC3CC(CC(O)(C3)C1)C2	.	.	.	.	.	-24.3
COc1ccc(CCNC(=O)C(=O)NCc2cccs2)cc1OC	i	-0.5	20.6%	-0.3%	-42.7%	2.1
CC(C)C[C@@H](CO)NS(=O)(=O)c1cc(Cl)ccc1F	-21.3%	4.5	-7.6%	.	10.0%	-5.7
Cc1ccc(NC(=O)c2cccc(Cl)c2)nc1	-6.8%	0.0	-50.1%	0.2%	?	-0.7
CCOc1cc(OCC)cc(C(=O)N2CCC[C@H]2C(=O)N2CCC[C@H]2C(=O)NCc2cccc(OC)c2)c1	i	-24.5	.	.	-25.9%	-2.6
SMILES	PTHR1 ag	DRD3 antagonist	RGS4 inhibitor	B2AR arrestin	BRCA1 expr up	D3 ag
CO/N=C(\C(=O)N[C@@H]1C(=O)N2C(C(=O)[O-])=C(C[n+]3ccc(N)n3CCO)CS[C@H]12)c1csc(N)n1	.	.	.	.	.	-0.9
COC(=O)C1C(=O)c2c([nH]c(C(=O)OC3CCCCC3)c2C)CC1C (stereo unspecified)	-25.0%	-19.6	-4.5%	-0.4%	5.01µM*	1.6
COc1cc(C=NNC(=O)Cn2nc(C)cc2C)ccc1OC(=O)C1CC1	-42.7%	6.5	-14.5%	-0.1%	-30.6%	-5.5
Cc1cc(F)ccc1S(=O)(=O)Nc1ccccc1C(=O)Nc1ccccc1N1CCOCC1	-10.3%[57.5 µM]	-28.0	3.2%[11.4 µM]	-1.3%	-27.2%	2.0
Cn1ccsc1=NC(=O)c1ccc(=O)[nH]c1	i	-1.4	-18.7%	-0.6%	1.2%	3.7
COc1ccc2[nH]cc(CC(N)C(=O)O)c2c1 (stereo unspecified)	.	.	40.0%[56.9 µM]	.	.	.
N[C@@H](Cc1c[nH]c2ccc(O)cc12)C(=O)O	-9.9%	0.7	23.8µM*!	0.2%	-10.0%	10.0
O=C(CCN1C(=O)c2cccc3cccc(c23)C1=O)NC1CCS(=O)(=O)C1 (stereo unspecified)	-2.2%	16.9	-3.8%	-0.6%	10µM*	0.8
CSc1ccc(CN2CCC(C)(Oc3ccccc3)C2)cc1 (stereo unspecified)	-11.3%	-96.7*	.	.	-4.8%	-11.3
CCOC(=O)c1cnc2c(cnn2CC)c1NN=C(C)C	.	.	-8.2%[56.9 µM]	.	.	-4.2
Cc1ccc(OCCN2CCNCC2)c([N+](=O)[O-])c1	-5.9%	-86.6*	-14.1%[11.4 µM]	-0.4%	-5.7%	-11.2
Cc1cccnc1C(NC(=O)C1CCN(CCCOc2ccccc2)CC1)c1ccc(F)cc1 (stereo unspecified)	-22.0%	-104.6*	.	.	0.0%	-27.3
CC(C)(NC(=O)NC(CO)c1ccccc1)c1cccc(C(C)(C)NC(=O)NC(CO)c2ccccc2)c1 (stereo unspecified)	-16.6%	-0.6	-17.0%	6.51µM*	7.2%	14.4
COc1cc(-c2cc(C(=O)Nc3ccc(C)c(S(=O)(=O)N4CCOCC4)c3)c3ccccc3n2)cc(OC)c1OC	i	50.7	-11.5%	-1.4%	-34.4%	33.4*
O=C(CSc1nc2c(sc3ccccc32)c(=O)n1CCCN1CCCC1)NCC1CCCO1 (stereo unspecified)	i	-56.9*	-19.4%	-0.1%	3.1%[1.84 µM]	0.3
